Test results published in PubChem BioAssay (Tox21).
Records with an inconclusive call do not appear. Calls of active or inactive are those of the source. Unless noted, the call rests on the fitted dose curve; in most records, active means well fitted curve in the direction sought with a large enough effect in the repeat runs; inconclusive means weak or mixed curves; inactive means no such curve, though single readings can be large; an effect the other way counts as inactive or inconclusive.

Assays:
[1] = qHTS assay to identify small molecule antagonists of the sonic hedgehog signaling (Shh) pathway (AID 1259369; calls by dose curve; further: nearly all actives have a fitted effect of over 45% in size)
In short: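 Inhibition of Shh signalling is measured as reduced Gli1-response-element firefly luciferase output in an NIH/3T3-derived stable reporter clone stimulated with conditioned medium for 24hr.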

[2] = biological target: Estrogen receptor beta (Homo sapiens) (UniProt Q92731); assay: qHTS assay to identify small molecule agonists of the estrogen receptor beta (ER-beta) signaling pathway (AID 1259377; active means well fitted activation curve with a large enough effect in the signal ratio in the repeat runs, not every such curve was filed as active; the % refers to the signal ratio)
In short: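 ER-beta-UAS-bla HEK293T (GripTite) cells carrying a UAS-driven beta-lactamase reporter, in medium with 2% charcoal-stripped FBS, were exposed to compounds for 16 hr at 37C; LiveBLAzer B/G FRET substrate was then added and fluorescence read after 2 hours at room temperature.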

[3] = biological target: Estrogen receptor beta (Homo sapiens) (UniProt Q92731); assay: qHTS assay to identify small molecule antagonists of the estrogen receptor beta (ER-beta) signaling pathway (AID 1259378; active means well fitted inhibition curve with a large enough effect in the signal ratio in the repeat runs, not every such curve was filed as active; the % refers to the signal ratio)
In short: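 ER-beta-UAS-bla HEK293T (GripTite) cells in 2% charcoal-stripped FBS medium were preincubated 6 hr at 37C, dosed with compound, then stimulated with 1 nM E2 (final) for 16 hr; beta-lactamase reporter read by B/G FRET fluorescence after 2 hr substrate loading.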

[4] = qHTS assay to identify small molecule agonists of the androgen receptor (AR) signaling pathway in the presence of an antagonist - cell viability counter screen (AID 1259379);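 further: MDA-kb2 human breast cancer cells carrying an MMTV luciferase reporter; series mostly up to about 92 µM; nearly all actives have a fitted effect of over 25% in size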
In short: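 Fluorescence from CellTiter-Fluor, added after 15 hr and read 1 hr later, gave cell viability. Cells were MDA-kb2 exposed to compounds (15 concentrations) in the presence of 3.0uM nilutamide at 37C, 0% CO2.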

[5] = qHTS assay to identify small molecule agonists of the estrogen receptor beta (ER-beta) signaling pathway - cell viability counter screen (AID 1259380); further: nearly all actives have a fitted effect of over 30% in size
In short: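 Same-well viability counter screen. Cells: ER-beta-UAS-bla HEK293T, plated 6 hr before compound, in 2% charcoal-stripped FBS. Compound exposure 16 hr, 37C; viability by CellTiter-Glo luminescence after 30 min at room temperature.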

[6] = qHTS assay to identify small molecule antagonists of the estrogen receptor beta (ER-beta) signaling pathway - cell viability counter screen (AID 1259382); further: series mostly up to about 92 µM; nearly all actives have a fitted effect of over 55% in size
In short: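 Following a 6 hr plating period, HEK293T cells carrying a UAS-driven beta-lactamase reporter under ER-beta control received compounds and 1nM E2 (final). After 16 hr at 37C and 2 hr substrate loading, CellTiter-Glo luminescence indicated viability.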

[7] = qHTS assay to identify small molecule agonists or antagonists of the thyroid stimulating hormone receptor (TSHR) signaling pathway - wild type cell line counter screen (AID 1259384; calls by dose curve)
In short: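 Wild-type HEK293 cells were plated 18 h at 37 C/5% CO2, pin-dosed with compound plus Ro20-1724 medium, held 30 min at room temperature, then given cAMP-d2 and anti-cAMP-cryptate; fluorescence was read after 1 h. Fifteen concentrations, triplicate.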

[8] = biological target: Thyrotropin receptor (Homo sapiens) (UniProt P16473); assay: qHTS assay to identify small molecule antagonists of the thyroid stimulating hormone receptor (TSHR) signaling pathway (AID 1259385; calls by dose curve; further: nearly all actives have a fitted effect of over 20% in size)
In short: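 TSHR-HEK293 cells were plated and held 18 h at 37C/5% CO2, then given compound plus Ro20-1724 and stimulated with TSH at 1.5 ng/mL final. After 30 min at room temperature, cAMP was detected with cAMP-d2/anti-cAMP-cryptate (1 h) by fluorescence.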

[9] = qHTS assay to identify small molecule agonists of the estrogen receptor alpha (ER-alpha) signaling pathway in the presence of an antagonist - cell viability counter screen (AID 1259386);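 further: series mostly up to about 92 µM; cells exposed to compounds for 22 h at 37 °C before the viability read; nearly all actives have a fitted effect of over 30% in size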
In short: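 Cells are starved of estrogens for 5 days in charcoal-stripped serum, seeded for 24hr and co-treated with ICI-182,780 (10.0nM final) and test compounds. After 22hr at 37C, viability is read as CellTiter-Fluor fluorescence.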

[10] = biological target: Progesterone receptor (Homo sapiens) (UniProt P06401); assay: qHTS assay to identify small molecule agonists of the progesterone receptor (PR) signaling pathway (AID 1346784; calls by dose curve; further: nearly all actives have a fitted effect of over 30% in size)
In short: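 PR-UAS-bla HEK 293T cells carrying a UAS-driven beta-lactamase reporter were seeded in medium with 2% charcoal-stripped FBS, preincubated 6 hr at 37C, then exposed to compounds in DMSO for 16 hr; agonism was read by LiveBLAzer B/G FRET fluorescence.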

[11] = biological target: Progesterone receptor (Homo sapiens) (UniProt P06401); assay: qHTS assay to identify small molecule antagonists of the progesterone receptor (PR) signaling pathway (AID 1346795; active means well fitted inhibition curve with a large enough effect in the signal ratio in the repeat runs, not every such curve was filed as active; the % refers to the signal ratio)
In short: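 PR-UAS-bla HEK293T cells carrying a UAS-driven beta-lactamase reporter were plated in medium with 2% charcoal-stripped FBS and rested 6 hr at 37C. Compounds were added with 1 nM R5020 (final) for 16 hr, then FRET substrate loaded 2 hr at room temperature.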

[12] = qHTS assay to identify small molecule antagonists of the progesterone receptor (PR) signaling pathway - cell viability counter screen (AID 1346798); further: series mostly up to about 92 µM; nearly all actives have a fitted effect of over 50% in size
In short: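 PR-UAS-bla HEK293T cells in medium with 2% charcoal-stripped FBS were treated with compounds plus R5020 for 16 hr at 37C. Cell viability was then read by CellTiter-Glo luminescence after 30 min at room temperature in the same wells.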

[13] = qHTS assay to identify small molecule agonists of the progesterone receptor (PR) signaling pathway - cell viability counter screen (AID 1346799; calls by dose curve; further: nearly all actives have a fitted effect of over 45% in size)
In short: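 PR-UAS-bla HEK293T cells, 3,000 per well in medium with 2% charcoal-stripped FBS, were preincubated 6 hr at 37C, then exposed to compounds for 16 hr; viability was read as CellTiter-Glo luminescence after 30 min at room temperature.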

[14] = qHTS assay to identify small molecule antagonists of the TGF-beta/Smad signaling pathway - cell viability counter screen (AID 1346824); further: nearly all actives have a fitted effect of over 50% in size
In short: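 SBE-bla HEK 293T cells were plated overnight at 37 C, then given compounds in DMSO plus TGF-beta1 (added as 0.25 ng/mL solution) for 5 hr. After the bla read, CellTiter-Glo was added to the same wells and luminescence read after 30 min at room temperature.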

[15] = qHTS assay to identify small molecule agonists of the TGF-beta/Smad signaling pathway - cell viability counter screen (AID 1346829); further: top concentration of the series differs between compounds; nearly all actives have a fitted effect of over 45% in size
In short: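 After overnight seating at 37 C and 5% CO2, reporter cells got compounds for 5 hr and FRET substrate for 2 hr; cell viability then came from CellTiter-Glo luminescence.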

[16] = biological target: Thyrotropin-releasing hormone receptor (Homo sapiens) (UniProt P34981); assay: qHTS assay to identify small molecule antagonists of the thyrotropin-releasing hormone receptor (TRHR) signaling pathway (AID 1346877; active means well fitted inhibition curve with a large enough effect in the repeat runs, not every such curve was filed as active; further: series mostly up to about 51 µM)
In short: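 Cells (TRHR-HEK293) are plated and kept 18 h at 37 °C/5% CO2. A calcium-sensitive dye is added for 2 h, compound follows for 5 min at room temperature, and TRH is then given at 1 nM final.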

[17] = biological target: Thyrotropin-releasing hormone receptor (Homo sapiens) (UniProt P34981); assay: qHTS assay to identify small molecule agonists of the thyrotropin-releasing hormone receptor (TRHR) signaling pathway (AID 1346891; calls by dose curve; further: series mostly up to about 58 µM)
In short: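 TRHR-expressing HEK293 cells were plated 18 h at 37 °C/5% CO2, loaded with calcium dye 2 h at 37 °C, then given compound in DMSO; fluorescence was read kinetically for 3 min at 1 s intervals.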

[18] = biological target: Estrogen receptor (Homo sapiens) (UniProt P03372); assay: qHTS assay to identify small molecule agonists of the estrogen receptor alpha (ER-alpha) signaling pathway in the presence of an antagonist (AID 1259383; calls by dose curve; further: top concentration of the series differs between compounds; nearly all actives have a fitted effect of over 15% in size)
In short: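 Cells are hormone-deprived for 5 days (charcoal-stripped FBS, no phenol red), plated for 24hr, spiked with 10.0nM ICI-182,780, then dosed at 15 concentrations. After 22hr at 37C, ONE-Glo luminescence reports ERE-luciferase activity.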

[19] = biological target: Androgen receptor (Homo sapiens) (UniProt P10275); assay: qHTS assay to identify small molecule agonists of the androgen receptor (AR) signaling pathway in the presence of an antagonist (AID 1259381; calls by dose curve; further: nearly all actives have a fitted effect of over 15% in size)
In short: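 Cells are MDA-kb2 (human breast carcinoma, MMTV-luc, AR/GR responsive). Nilutamide is present at 3.0uM final throughout; compounds are added at 15 concentrations and incubated 16hr at 37C before ONE-Glo luminescence detection.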

[20] = qHTS assay to identify small molecule agonists of the TGF-beta/Smad signaling pathway (AID 1346859; active means well fitted activation curve with a large enough effect in the signal ratio in the repeat runs, not every such curve was filed as active; the % refers to the signal ratio; further: series mostly up to about 77 µM)
In short: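 HEK 293T cells stably carrying a beta-lactamase reporter driven by the Smad binding element were seeded overnight, exposed to DMSO-dissolved compounds for 5 hr at 37 C, 5% CO2, then loaded with FRET substrate for 2 hr at room temperature.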

Measured: Potency

Sequence of Thyrotropin-releasing hormone receptor (Homo sapiens) (P34981 whole entry, looked up): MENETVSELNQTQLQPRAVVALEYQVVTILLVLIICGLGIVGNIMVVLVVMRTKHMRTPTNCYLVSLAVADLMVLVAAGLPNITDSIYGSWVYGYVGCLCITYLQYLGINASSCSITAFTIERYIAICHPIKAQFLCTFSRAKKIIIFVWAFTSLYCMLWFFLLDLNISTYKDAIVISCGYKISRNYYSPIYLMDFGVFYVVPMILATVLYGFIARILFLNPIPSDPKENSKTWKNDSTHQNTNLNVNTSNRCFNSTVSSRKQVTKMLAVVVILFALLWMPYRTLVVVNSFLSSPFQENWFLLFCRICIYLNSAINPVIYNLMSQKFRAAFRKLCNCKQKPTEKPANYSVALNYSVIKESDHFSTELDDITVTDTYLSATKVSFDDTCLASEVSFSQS
Sequence of Thyrotropin receptor (Homo sapiens) (P16473 whole entry, looked up): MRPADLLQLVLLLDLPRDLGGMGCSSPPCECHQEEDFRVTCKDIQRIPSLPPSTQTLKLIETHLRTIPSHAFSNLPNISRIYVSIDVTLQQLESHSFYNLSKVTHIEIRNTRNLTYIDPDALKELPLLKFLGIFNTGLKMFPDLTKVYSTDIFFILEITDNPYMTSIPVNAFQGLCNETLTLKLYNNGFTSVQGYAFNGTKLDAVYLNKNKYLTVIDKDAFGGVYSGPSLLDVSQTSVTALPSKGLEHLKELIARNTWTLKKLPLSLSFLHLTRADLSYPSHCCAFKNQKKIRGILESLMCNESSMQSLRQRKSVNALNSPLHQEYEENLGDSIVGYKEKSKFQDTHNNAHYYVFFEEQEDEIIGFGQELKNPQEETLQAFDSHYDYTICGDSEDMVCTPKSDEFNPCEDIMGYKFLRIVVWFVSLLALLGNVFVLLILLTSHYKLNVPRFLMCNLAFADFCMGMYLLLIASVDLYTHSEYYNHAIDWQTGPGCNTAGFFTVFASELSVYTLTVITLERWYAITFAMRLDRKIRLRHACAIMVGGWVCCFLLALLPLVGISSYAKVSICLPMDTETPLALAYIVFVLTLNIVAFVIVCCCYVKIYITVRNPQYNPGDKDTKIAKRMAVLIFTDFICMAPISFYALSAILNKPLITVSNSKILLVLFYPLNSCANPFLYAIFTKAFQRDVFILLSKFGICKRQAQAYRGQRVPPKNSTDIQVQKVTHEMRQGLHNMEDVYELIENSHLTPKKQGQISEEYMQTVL
Sequence of Estrogen receptor (Homo sapiens) (P03372 whole entry, looked up): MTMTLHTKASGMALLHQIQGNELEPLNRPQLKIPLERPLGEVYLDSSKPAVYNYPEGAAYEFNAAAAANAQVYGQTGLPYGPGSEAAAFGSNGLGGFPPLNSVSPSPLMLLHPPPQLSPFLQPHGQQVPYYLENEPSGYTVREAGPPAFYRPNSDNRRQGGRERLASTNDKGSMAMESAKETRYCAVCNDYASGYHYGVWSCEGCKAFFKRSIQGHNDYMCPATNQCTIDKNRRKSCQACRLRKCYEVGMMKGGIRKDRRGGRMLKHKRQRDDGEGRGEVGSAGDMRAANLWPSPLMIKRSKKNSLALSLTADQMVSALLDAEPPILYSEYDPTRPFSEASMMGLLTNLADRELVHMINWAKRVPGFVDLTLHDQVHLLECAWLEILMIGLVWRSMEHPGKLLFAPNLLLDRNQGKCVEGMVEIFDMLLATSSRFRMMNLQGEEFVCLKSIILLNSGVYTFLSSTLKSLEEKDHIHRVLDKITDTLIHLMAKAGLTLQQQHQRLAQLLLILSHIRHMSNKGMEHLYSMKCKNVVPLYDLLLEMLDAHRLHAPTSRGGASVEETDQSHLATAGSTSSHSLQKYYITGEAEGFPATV
Sequence of Estrogen receptor beta (Homo sapiens) (Q92731 whole entry, looked up): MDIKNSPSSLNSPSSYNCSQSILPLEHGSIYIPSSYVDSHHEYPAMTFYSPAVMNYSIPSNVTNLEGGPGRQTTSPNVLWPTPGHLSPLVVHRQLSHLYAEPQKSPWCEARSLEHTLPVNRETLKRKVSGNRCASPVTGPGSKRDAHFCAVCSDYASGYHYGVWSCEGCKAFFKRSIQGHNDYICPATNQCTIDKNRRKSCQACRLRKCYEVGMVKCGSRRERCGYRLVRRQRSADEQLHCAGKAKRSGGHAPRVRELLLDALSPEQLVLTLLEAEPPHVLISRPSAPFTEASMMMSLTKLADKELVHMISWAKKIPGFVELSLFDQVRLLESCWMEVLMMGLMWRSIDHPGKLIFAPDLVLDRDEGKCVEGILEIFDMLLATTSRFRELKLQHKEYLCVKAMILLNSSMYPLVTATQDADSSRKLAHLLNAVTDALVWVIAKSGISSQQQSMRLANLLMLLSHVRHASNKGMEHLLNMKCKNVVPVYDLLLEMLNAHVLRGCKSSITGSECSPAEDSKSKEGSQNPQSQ
Sequence of Progesterone receptor (Homo sapiens) (P06401 whole entry, looked up): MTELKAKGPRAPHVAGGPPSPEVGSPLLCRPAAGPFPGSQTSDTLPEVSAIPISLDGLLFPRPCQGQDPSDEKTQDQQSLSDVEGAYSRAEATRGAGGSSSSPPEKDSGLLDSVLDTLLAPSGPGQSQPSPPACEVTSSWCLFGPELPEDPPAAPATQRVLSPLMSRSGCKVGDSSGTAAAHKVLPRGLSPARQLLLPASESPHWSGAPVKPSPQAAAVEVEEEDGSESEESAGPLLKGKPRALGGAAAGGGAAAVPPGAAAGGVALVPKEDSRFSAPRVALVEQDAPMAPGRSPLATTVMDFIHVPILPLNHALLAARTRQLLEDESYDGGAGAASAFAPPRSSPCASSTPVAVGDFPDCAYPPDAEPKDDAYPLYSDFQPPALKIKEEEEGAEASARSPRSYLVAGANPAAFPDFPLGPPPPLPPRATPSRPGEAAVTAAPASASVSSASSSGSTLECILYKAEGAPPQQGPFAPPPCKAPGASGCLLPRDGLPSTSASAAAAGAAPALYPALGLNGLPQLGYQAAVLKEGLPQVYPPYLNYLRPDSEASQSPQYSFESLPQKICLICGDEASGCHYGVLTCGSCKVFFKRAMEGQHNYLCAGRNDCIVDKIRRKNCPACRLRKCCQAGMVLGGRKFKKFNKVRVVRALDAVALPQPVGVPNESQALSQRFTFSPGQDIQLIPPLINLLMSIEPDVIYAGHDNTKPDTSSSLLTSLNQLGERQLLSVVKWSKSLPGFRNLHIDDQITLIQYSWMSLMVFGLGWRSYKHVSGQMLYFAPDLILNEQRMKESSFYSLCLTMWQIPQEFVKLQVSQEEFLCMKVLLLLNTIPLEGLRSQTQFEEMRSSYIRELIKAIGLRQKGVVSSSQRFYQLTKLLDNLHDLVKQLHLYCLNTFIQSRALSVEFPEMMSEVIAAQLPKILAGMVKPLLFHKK
Sequence of Androgen receptor (Homo sapiens) (P10275 whole entry, looked up): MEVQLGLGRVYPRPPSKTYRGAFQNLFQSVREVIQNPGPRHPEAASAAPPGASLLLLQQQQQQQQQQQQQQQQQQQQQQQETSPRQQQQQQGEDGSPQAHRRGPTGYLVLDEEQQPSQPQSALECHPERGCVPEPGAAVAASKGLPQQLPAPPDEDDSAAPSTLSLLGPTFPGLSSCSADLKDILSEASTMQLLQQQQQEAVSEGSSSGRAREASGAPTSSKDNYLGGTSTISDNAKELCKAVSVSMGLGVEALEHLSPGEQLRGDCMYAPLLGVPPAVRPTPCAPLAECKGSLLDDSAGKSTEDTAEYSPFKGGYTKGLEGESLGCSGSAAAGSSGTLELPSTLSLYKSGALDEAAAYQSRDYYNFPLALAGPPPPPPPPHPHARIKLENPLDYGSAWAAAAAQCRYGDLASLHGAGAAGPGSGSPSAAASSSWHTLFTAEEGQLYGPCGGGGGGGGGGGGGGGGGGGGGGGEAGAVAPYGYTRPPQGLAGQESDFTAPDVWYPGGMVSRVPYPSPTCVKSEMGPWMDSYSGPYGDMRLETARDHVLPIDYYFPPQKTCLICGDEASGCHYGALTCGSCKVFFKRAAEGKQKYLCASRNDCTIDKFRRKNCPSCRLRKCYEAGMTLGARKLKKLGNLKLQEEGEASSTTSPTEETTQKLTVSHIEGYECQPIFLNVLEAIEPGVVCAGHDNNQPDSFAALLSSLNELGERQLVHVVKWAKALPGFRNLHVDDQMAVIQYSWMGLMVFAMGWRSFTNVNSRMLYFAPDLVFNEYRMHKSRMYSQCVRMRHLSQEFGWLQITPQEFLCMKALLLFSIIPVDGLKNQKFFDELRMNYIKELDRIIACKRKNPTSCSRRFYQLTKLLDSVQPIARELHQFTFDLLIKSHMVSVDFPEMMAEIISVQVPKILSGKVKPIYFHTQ

CN(C)c1ccccc1
not listed: [18] | [19] | [20]
inactive: all other assays above

CCN(CC)C(=O)C(C)Oc1cccc2ccccc12 (stereo not given)
not listed: [9] | [11] | [14] | [19] | [20]
inactive: all other assays above

CCCCCCCCCCCCCl
not listed: [14] | [19] | [20]
inactive: all other assays above

CCOP(=S)(OCC)OP(=S)(OCC)OCC
not listed: [18] | [20]
inactive: all other assays above

C=CC(Cl)CCl (stereo not given)
not listed: [10] | [18]
inactive: all other assays above

N#CC(c1ccccc1)c1ccccc1
not listed: [14] | [18] | [19] | [20]
inactive: all other assays above

Clc1ccccc1-c1nnc(-c2ccccc2Cl)nn1
not listed: [19]
inactive: all other assays above
